# SENP6 inh: blocks the human protease SENP6; Q9GZR1; Recombinant SENP6 catalytic domain, aminoluciferin luminescence; inhibition, % at 10 µM; hit rate 1.8% among 330,000;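 active = inhibition above about 50% at the single tested dose, limit read from the data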;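 note: plate controls were DMSO wells with enzyme for no effect and DMSO wells lacking enzyme for full effect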
# Target sequence (Q9GZR1 628-1112 limits assumed): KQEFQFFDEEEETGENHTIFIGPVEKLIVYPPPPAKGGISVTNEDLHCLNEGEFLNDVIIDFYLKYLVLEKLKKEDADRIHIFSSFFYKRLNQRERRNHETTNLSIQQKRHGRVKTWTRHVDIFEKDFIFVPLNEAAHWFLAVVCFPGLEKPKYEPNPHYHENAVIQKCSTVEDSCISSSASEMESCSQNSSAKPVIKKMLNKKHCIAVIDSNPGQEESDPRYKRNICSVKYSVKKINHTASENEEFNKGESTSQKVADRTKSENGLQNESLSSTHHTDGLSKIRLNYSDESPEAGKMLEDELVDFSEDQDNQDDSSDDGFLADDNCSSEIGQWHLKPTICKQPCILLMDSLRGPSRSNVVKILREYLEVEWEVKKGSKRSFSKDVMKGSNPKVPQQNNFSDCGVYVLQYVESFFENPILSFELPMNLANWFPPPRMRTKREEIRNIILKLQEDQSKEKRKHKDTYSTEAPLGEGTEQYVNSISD
# SENP8 block-1: inhibitors of human SENP8 protease; Q96LD8; purified SENP8, Z-RLRGG-aminoluciferin cleavage, luminescence; inhibition, % at 10 µM; hit rate 1.2% among 330,000; AID 2540; in the data active = inhibition above about 50%
# Target sequence (Q96LD8 whole entry, looked up): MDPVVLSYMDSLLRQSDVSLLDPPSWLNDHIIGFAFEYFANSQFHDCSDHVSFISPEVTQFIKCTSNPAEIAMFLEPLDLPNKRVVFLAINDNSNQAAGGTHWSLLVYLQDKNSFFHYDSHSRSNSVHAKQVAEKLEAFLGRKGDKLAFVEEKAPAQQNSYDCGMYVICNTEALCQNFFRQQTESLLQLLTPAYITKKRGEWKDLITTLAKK
# SENP8 block-2: SENP8 (human) protease inhibition | Q96LD8 | recombinant SENP8, Nedd8 substrate fluorescence | inhibition, % at 20 µM | hit rate 0.64% among 360,000; in the data active = inhibition mostly above about 40%, no sharp cut-off; inactive = mostly below about 27%
# SENP7 inh: SENP7 protease inhibition | Q9BQF6 | hit rate 1.5% among 330,000 | inhibition, % at 5 µM | recombinant SENP7, Z-RLRGG-aminoluciferin luminescence, 40 min | AID 434973;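 active = inhibition above about 50% at the single test dose, limit read from the data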;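 note: plate controls were DMSO with enzyme for no effect and no enzyme buffer wells for full effect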
# PPC-1+TRAIL kill: compounds killing PPC-1 cancer cells with TRAIL present (potentiator screen, no TRAIL-free arm); PPC-1 cells + TRAIL, ATPLite viability luminescence; cell killing (% activity), % at 4 µM or 5 µM; hit rate 0.41% among 220,000; AID 1443;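 active = cell killing above 50% in the first pass at 4 µM, then a duplicate retest at 5 µM averaging 50% or more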;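 note: plate controls were cells with TRAIL plus DMSO for no effect and medium-only wells lacking cells for full effect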
# C8 TRAIL sens: sensitizes caspase-8 expressing cells to TRAIL | inhibition (viability loss, TRAIL sensitization), % at 10 µM | NB7+C8 cells + TRAIL, ATPlite viability luminescence | hit rate 1% among 360,000;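 active = compounds causing at least 50% loss of cell viability in the single-dose screen, relative to plate controls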
# * hit, by the source's call; i = inactive; / = no result shown; ! = a repeat was not active. In the library only some 3% were active in any assay of this set; here they are far more common.
SMILES,SENP6 inh,SENP8 block-1,SENP8 block-2,SENP7 inh,PPC-1+TRAIL kill,C8 TRAIL sens
CCOc1ccc(C(=O)Nc2ccccc2NC(C)=O)cc1OCC,-8.7,1.1,4.9,7.4,-4.7,-0.7
O=C1c2ccccc2C(=O)N1/N=C/c1ccc(O)c(O)c1O,/,/,83.3*,/,2.5,-7.0
O=C(Nc1ccc2oc(-c3ccccc3F)nc2c1)c1ncn[nH]1,81.6*,51.0*,i,81.3*,33.1,26.5
C/C(=N\Nc1nc2ccccc2nc1C)c1ccccc1O,-11.6,-17.6,16.8,3.7,21.8,-5.9
O=C(NCCO)c1ccc2c3n(nc2c1)-c1ccc(Cl)cc1CO3,4.7,-1.1,-86.4,-5.6,7.0,24.1
Cc1ccsc1/C=N\NC(=O)c1n[nH]c2c1CCC2,92.4*,85.4*,11.0,92.8*,22.7,43.7
Nc1nccc(NCCSCc2ccccc2)n1,/,/,1.6,/,/,-18.3
CN(C)CCCNC(=O)C[C@H]1C[C@H](C(=O)N2CCCCC2)[C@@]2(CCc3ccccc3)c3[nH]c4ccc(Cl)cc4c3CCN2C1=O,/,/,26.0,-1.7,/,66.2*
Cc1ccc(NC(=O)CSc2nn(-c3ccccc3)c(=S)s2)cc1S(=O)(=O)N(C)C,-6.8,-5.1,-2.3,-10.9,-12.3,66.0*
CCN1CCN(c2ccc(S(=O)(=O)N3CCCCC3)cc2NC(=O)c2ccccc2)CC1,-9.9,-7.4,7.1,11.3,/,21.2
Cc1onc(-c2ccccc2Cl)c1C(=O)N1CCN(c2ccc(F)cc2)CC1,0.3,0.1,4.9,6.0,/,19.5
CCn1cc(/C=C/C(=O)c2ccc(O)cc2)c(C)n1,-0.3,-14.1,-32.9,0.5,37.0,63.7*
C/C(=N\NC(=O)CN1CCN(S(=O)(=O)c2ccc(C)cc2)CC1)c1ccc(O)cc1,-3.5,1.1,13.4,6.6,10.8,-0.3
Cc1cc(C)cc(NC(=O)/C(C#N)=C/c2cn(CC(=O)NCc3ccco3)c3ccccc23)c1,-17.9,4.2,-401.3,6.0,50.1*,66.2*
O=C1ON=C(c2ccc([N+](=O)[O-])cc2)/C1=C/c1ccccc1O,5.5,1.5,12.8,3.8,/,2.9
Cc1ccc(C(=O)N/N=C\c2sccc2C)cn1,-3.5,-2.4,11.8,5.3,10.5,14.5
CCN1CCN(Cc2ccc(NC(=O)c3cc(NC(=O)c4cncc(-c5ccc(C#N)cc5)c4)cc(OC)c3)cc2C(F)(F)F)CC1,-15.0,-4.7,5.9,-5.6,-0.1,94.0*!
O=C(CN1C2=NCCCN2c2ccccc21)c1ccc(Br)s1,-5.9,-11.5,40.6*,-0.5,9.4,2.8
O=C(NCc1cccc(C(F)(F)F)c1)c1csc([C@@H]2C[C@H](O)[C@@H](CO)O2)n1,/,/,6.9,/,/,3.2
C[C@@H]1COC(=O)[C@H](Cc2ccc(F)cc2)CC/C=C/C[C@@H](CC(=O)N[C@@H](CO)Cc2ccccc2)C(=O)N1,6.0,14.8,18.5,-4.4,/,7.4
Cc1ccc(CSc2nnc(-c3cccnc3)o2)cc1,-6.2,-7.1,11.6,-9.8,-8.3,54.1*
O=C(CCNC(=O)c1ccc([N+](=O)[O-])cc1)NCCc1ccccc1,-4.5,-6.0,5.3,0.8,/,0.0
CCOC(=O)c1c(NC(=O)CCNCc2ccco2)sc2c1CCC2,6.0,1.7,/,0.8,22.3,/
Cc1cccc(C)c1OCc1cc(C(=O)N(Cc2c(C)nn(C)c2C)C2CC2)no1,-1.5,-8.5,9.2,-4.1,/,22.2
O=C(N=C1N=C2C=CC(Br)=CN2Cc2ccccc21)c1ccc([N+](=O)[O-])cc1[N+](=O)[O-],77.8*,56.0*,12.7,66.9*,-14.9,19.1
SMILES,SENP6 inh,SENP8 block-1,SENP8 block-2,SENP7 inh,PPC-1+TRAIL kill,C8 TRAIL sens
CC1=C(C(=O)N(C)C)CC(CC(=O)NCc2cccs2)C(=O)N1Cc1ccc(F)cc1 (stereo not given),/,/,17.4,/,/,13.3
CCOC(=O)C1Nc2ccc(Br)cc2C2C=CCC12 (stereo not given),-11.7,0.6,58.8*,-2.4,/,6.3
O=S(=O)(Nc1nc2ccccc2nc1N1CCc2ccccc2C1)c1ccc(Br)cc1,/,/,-297.1,/,56.4*,61.0*
CCn1nc([N+](=O)[O-])c(C(C#N)c2nc3cc(C(F)(F)F)ccc3s2)c(Cl)c1=O (stereo not given),21.0,15.4,24.3,9.9,5.7,8.4
CCc1ccccc1N(CC(=O)NC1CCCC1)C(=O)CNC(=O)c1cccs1,-22.6,-7.7,10.0,0.1,/,-8.6
COC(=O)c1cccc(NC(=O)/C=C/c2ccc3c(c2)OCO3)c1,35.5,-3.6,-147.5,27.2,48.2,85.2*
COc1ccc2[nH]cc(C(=O)CCl)c2c1,-6.8,-7.0,-0.4,-1.4,22.1,75.2*
COc1ccc(CN2CCN(C(=O)C3CCC(CNS(=O)(=O)c4ccc(C)cc4)CC3)CC2)c(OC)c1OC (stereo not given),-2.2,2.4,6.6,-0.3,12.8,10.8
CCOc1ccc(N2CC(C(=O)NCCCc3ccccc3)CC2=O)cc1 (stereo not given),0.1,-7.8,-6.6,-9.5,/,-6.9
CCCCCCCN(C(=O)CCl)c1ccccc1C,-15.2,-12.7,4.9,-7.8,18.0,87.6*
COC(=O)c1ccccc1C(=O)N(c1ccccc1)c1ccccc1,-37.8,-10.4,19.1,-7.3,/,-0.6
O=C(c1cccs1)N1C[C@@H](n2cc(-c3ccc(F)cc3)nn2)[C@H](O)C[C@@H]1c1ccccc1,/,/,8.8,/,/,-13.8
CCOc1cccc(-c2c(C(=O)N/N=C/c3ccsc3)nnn2-c2nonc2N)c1,-11.1,-1.3,-6.9,8.6,/,3.8
N#CC1=C(N)SC(N)=C(C#N)C1c1ccnc2ccccc12,1.4,-9.1,-305.9,-1.7,14.9,-14.5
Cn1cc(Cl)c(C(=O)Nc2nc3ccc([N+](=O)[O-])cc3s2)n1,65.4*,58.0*,6.9,89.6*,29.6,24.9
O=C1Cc2c(-c3ccccc3)cc(-c3cccc(Cl)c3)nc2-c2ccccc2N1,/,/,-4.9,/,/,63.8*
Cc1ccc(C)c(NC(=O)c2cnn3ccccc23)c1,-3.4,-1.8,-1.2,0.9,18.5,18.9
CCN1CCC(O)(/C=C/c2ccc(C(C)C)cc2)C(C(=O)/C=C/c2ccc(C(C)C)cc2)C1 (stereo not given),/,/,12.2,/,/,87.2*
O=C(Nc1ccccc1C(=O)NCCc1ccccc1)c1cnccn1,-13.7,3.6,14.5,-1.7,/,0.2
C#CCSc1nnc(-c2ccc(O)cc2)o1,40.0,9.8,11.9,12.8,25.2,2.4
O=C(Nc1cccc(S(=O)(=O)N2CCCCC2)c1)Nc1ccc(Cl)cc1Cl,5.0,7.1,11.3,-2.1,-2.0,9.5
CCCCN(C(=O)C(C)Oc1ccc(Br)cc1)c1c(N)n(CC(C)C)c(=O)[nH]c1=O (stereo not given),-7.9,-16.9,-5.5,-8.6,/,13.4
Cc1cc(-c2nnc(CSc3nnc(NC(=O)c4ccc(C(C)(C)C)cc4)s3)o2)ccc1[N+](=O)[O-],2.0,5.1,20.5,9.8,38.3,51.2*
COc1ccc(OCC(O)CNC(=O)Nc2cc(F)ccc2C)cc1 (stereo not given),-23.7,-10.0,8.7,-8.3,-14.6,-4.9
Cc1nc(-c2ccc(O)c(O)c2)cs1,-3.7,1.1,35.2,8.0,-2.7,11.3
Cc1ccc(-c2cn(-c3ccccc3)c(=S)[nH]2)cc1C,80.7*,65.9*,11.8,86.5*,/,37.4
O=c1[nH]c(=S)[nH]cc1Oc1ccccc1,/,/,16.9,/,/,-9.4
